Experimental data taken from the supplement of paper PMC3334620.
In all, about 33,000 sequences were measured (“E-score (-0.5 to 0.5)”: median about -0.043, highest 2% from about 0.37 on). The list comes from a sample in which the highest values are over-represented; it also holds similar and randomly drawn sequences.

Target: T1, Upc2 (UniProt Q12151)
T1 sequence: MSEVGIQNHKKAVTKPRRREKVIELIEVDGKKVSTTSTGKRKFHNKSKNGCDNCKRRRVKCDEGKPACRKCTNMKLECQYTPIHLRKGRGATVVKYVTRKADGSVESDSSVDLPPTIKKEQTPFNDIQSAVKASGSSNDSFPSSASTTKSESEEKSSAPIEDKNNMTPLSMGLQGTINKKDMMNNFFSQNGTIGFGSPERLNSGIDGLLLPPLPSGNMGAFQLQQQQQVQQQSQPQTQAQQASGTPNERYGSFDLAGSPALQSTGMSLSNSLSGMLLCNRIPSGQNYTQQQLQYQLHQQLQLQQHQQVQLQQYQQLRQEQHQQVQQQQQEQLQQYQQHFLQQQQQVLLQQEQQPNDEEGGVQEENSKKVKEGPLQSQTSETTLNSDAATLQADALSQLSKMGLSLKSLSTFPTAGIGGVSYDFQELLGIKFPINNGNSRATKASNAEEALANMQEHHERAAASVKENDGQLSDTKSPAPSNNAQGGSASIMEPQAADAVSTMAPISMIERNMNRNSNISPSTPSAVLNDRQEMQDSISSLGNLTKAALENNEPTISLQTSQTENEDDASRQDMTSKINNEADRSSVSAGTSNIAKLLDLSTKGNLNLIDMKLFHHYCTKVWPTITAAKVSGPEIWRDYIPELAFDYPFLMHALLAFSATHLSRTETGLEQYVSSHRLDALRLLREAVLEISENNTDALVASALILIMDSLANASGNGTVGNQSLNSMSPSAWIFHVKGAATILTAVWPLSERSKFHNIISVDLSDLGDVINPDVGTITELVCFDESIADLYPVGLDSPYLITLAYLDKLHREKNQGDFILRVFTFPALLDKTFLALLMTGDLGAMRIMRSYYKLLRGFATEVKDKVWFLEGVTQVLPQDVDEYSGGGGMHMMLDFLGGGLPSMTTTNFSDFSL
Test: PBM E-score (8-mer binding enrichment) (E-score (-0.5 to 0.5)); higher = stronger / more preferred TF binding
Conditions: protein concentration: 200 nM; construct: GST-full length
Procedure: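 Universal 'all 10-mer' protein binding microarrays (Agilent AMADID 015681) probed with GST-tagged S. cerevisiae TFs (full-length or DBD) made by in vitro transcription/translation (PURExpress), about 100-200 nM. Bound TF was detected with fluorescent anti-GST. Each ungapped 8-mer (which stands for itself and its reverse complement) is scored by the PBM enrichment score (E-score), a modified Wilcoxon-Mann-Whitney statistic from -0.5 to +0.5, computed with the Universal PBM Analysis Suite. Scale: above 0.35 generally sequence-specific binding.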

| Sequence | PBM E-score |
| --- | --- |
| CGTACAAA | 0.421 |
| ATACGGGA | 0.382 |
| ACCGATTG | 0.0763 |
| GGCTCGGA | 0.0556 |
| AAAATCCT | 0.0605 |
| ATACGAGC | 0.489 |
| CTTGGCCC | -0.171 |
| CGTTCCCA | 0.373 |
| TACAGCAA | 0.138 |
| CAATCGTA | 0.4 |
| AGTTGTTC | 0.127 |
| CCCTACGG | -0.0948 |
| CGATCGTC | 0.128 |
| AGCGTTCA | -0.0376 |
| ACCGCTTC | -0.203 |
| ACGTAACA | -0.0115 |
| TACGACGA | 0.465 |
| GACGAGTC | 0.0657 |
| GGGTCGGA | 0.0691 |
| AACGACAC | 0.428 |
| CCCCAAGG | -0.378 |
| CGTTCCGC | 0.385 |

| Sequence | PBM E-score |
| --- | --- |
| CAGTTGAG | -0.255 |
| CATTCACA | -0.114 |
| ACAATATC | 0.125 |
| AACGATTA | 0.364 |
| CGTATATA | 0.458 |
| CGGGAACG | 0.404 |
| AGTATACC | 0.124 |
| CGCTAGAC | -0.0752 |
| CACGTACA | 0.272 |
| AAACGAAG | 0.464 |
| AGCCTTGC | -0.0435 |
| AGGTACGC | 0.163 |
| GCGTACTA | 0.0874 |
| ACTATCAG | -0.196 |
| TAATCGGA | 0.155 |
| CCGTACTA | 0.282 |
| AGGTTACG | 0.221 |
| AAACGGCC | 0.359 |
| ATCGTAAA | 0.448 |
| GGTCTGTA | 0.0803 |
| CGTACGGA | 0.382 |
| CAGAACGG | 0.139 |

| Sequence | PBM E-score |
| --- | --- |
| ATCAAATC | -0.078 |
| GGTACGAC | 0.475 |
| CCTGAGAA | -0.0858 |
| ACACGAAC | 0.216 |
| AGACCCCA | -0.148 |
| CGGTCGGA | -0.0376 |
| ACGAGCCT | 0.396 |
| CAGATGGC | -0.0004 |
| ACGTATAT | 0.404 |
| GATGAAAA | 0.0354 |
| GACGTTCA | 0.0943 |
| ACTCAGTA | 0.18 |
| ACCCGCTG | -0.245 |
| GTCGCTGA | -0.0513 |
| CACGATGA | 0.169 |
| ACTATCAC | 0.0913 |
| AGTCGAAG | -0.273 |
| AGTCAAGG | -0.208 |
| ATGGTGGG | -0.278 |
| GGATGCTA | -0.0482 |
| CCTGAACG | 0.394 |
| AGTACCCC | -0.00507 |

| Sequence | PBM E-score |
| --- | --- |
| GTATCGGA | 0.229 |
| CGTACAAC | 0.439 |
| CCGCTGGA | -0.0874 |
| CTTGTATC | -0.0734 |
| CCCAAACG | 0.431 |
| AAACTGAC | -0.0907 |
| ACTCGTTA | 0.35 |
| GGGTGCAC | -0.128 |
| ACAAGCTC | -0.0437 |
| ACGTAGCA | 0.0515 |
| CACTGACG | -0.152 |
| CCATGCCG | -0.135 |
| AGGTATAA | 0.198 |
| ATACGCAG | 0.352 |
| ATGGCTCA | -0.1 |
| CTACGGTA | 0.122 |
| GCACAAAC | 0 |
| AAGCTACA | -0.125 |
| CGTTTATA | 0.45 |
| AAACGTAC | 0.33 |
| CACGAACG | 0.343 |
